Test results: PubChem BioAssay (Tox21)
Active and inactive are the calls of the source. A call without a number means that no potency is given here. Unless noted, the call rests on the fitted dose curve; in most records, active means well fitted curve in the direction sought with a large enough effect in the repeat runs; inconclusive means weak or mixed curves; inactive means no such curve, though single readings can be large; an effect the other way counts as inactive or inconclusive.

Experiments:
[1] = qHTS assay for small molecule agonists of the p53 signaling pathway (AID 651631; calls by dose curve; further: nearly all actives have a fitted effect of over 15% in size; further: potency means the concentration at half of the fitted maximal effect)
Outline: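 Agonist mode screen using a stably integrated beta-lactamase gene under p53 response elements in HCT-116 cells. Compound exposure lasts 16 h at 37 °C; fluorescence intensity is measured following 2 h FRET substrate loading.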

[2] = qHTS assay for small molecule agonists of the p53 signaling pathway - cell viability (AID 651633; calls by dose curve;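 further: p53RE-bla HCT reporter cells with a stable beta-lactamase p53 reporter; nearly all actives have a fitted effect of over 30% in size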)
Outline: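 p53RE-bla cells were treated with compound for 16 hours at 37 C. Cytotoxicity was then measured as CellTiter-Glo luminescence after 30 min at room temperature.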

[3] = qHTS assay for small molecules that induce genotoxicity in human embryonic kidney cells expressing luciferase-tagged ATAD5 - cell viability (AID 651634; calls by dose curve; further: nearly all actives have a fitted effect of over 25% in size)
Outline: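 Cells (HEK293T, luciferase-tagged ATAD5) are seeded at 2,000 per well, dosed with compound or DMSO vehicle, and incubated 15.5 hr at 37C and 5% CO2. CellTiter-Fluor is added for 30 min before fluorescence is measured.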

[4] = qHTS assay for small molecule disruptors of the mitochondrial membrane potential - cell viability (AID 720634; calls by dose curve;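 further: human HepG2 liver cancer cells; nearly all actives have a fitted effect of over 20% in size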)
Outline: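 Cytotoxicity was measured by ATP quantitation in HepG2 wells that had first been treated with compound for 1 hr and stained with m-MPI dye; CellTiter-Glo incubation was 30 min at room temperature.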

[5] = qHTS assay for small molecule disruptors of the mitochondrial membrane potential (AID 720635); further: potency means the concentration at half of the fitted maximal effect
Outline: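 HepG2 cells exposed to compound 1 hr at 37C, then Mito-MPS dye 30 min. Ratio read of aggregate (540/590 nm) versus monomer (490/535 nm) fluorescence.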

[6] = qHTS assay to test for compound auto fluorescence at 590 nm (red) in HepG2 cells (AID 720674)
Outline: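 HepG2 cells, 2,000 per well in MEM with 10% FBS, attached overnight at 37 C, then got 23 nL compound or DMSO. After 1 hr at 37 C, 5% CO2, red fluorescence was read at 540/590 nm against Rose Bengal sodium as reference.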

[7] = qHTS assay to test for compound auto fluorescence at 535 nm (green) in HepG2 cells (AID 720675)
[8] = qHTS assay to test for compound auto fluorescence at 460 nm (blue) in HEK293 cells (AID 720678)
Outline: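 HEK293 cells (2,000 per well, medium with 10% dialyzed FBS) attached for 4-5 hr at 37C, then received compound and stood overnight at 37C, 5% CO2. Blue fluorescence was read at Ex/Em 405/460 nm and expressed relative to triamterene.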

[9] = qHTS assay to test for compound auto fluorescence at 590 nm (red) in HEK293 cells (AID 720679)
Outline: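 HEK293 cells (2,000/well, medium with 10% dialyzed FBS) attached for 4-5 hr at 37C, received 23 nL compound and were incubated overnight at 37C, 5% CO2. Red fluorescence was then read at 540/590nm Ex/Em, referenced to Rose Bengal sodium.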

[10] = qHTS assay to test for compound auto fluorescence at 535 nm (green) in HEK293 cells (AID 720680)
[11] = qHTS assay to test for compound auto fluorescence at 460 nm (blue) in HEK293 cell free culture (AID 720681)
Outline: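 Compounds were added to cell-free DMEM with 10% FBS and fluorescence read directly. The blue channel used 405 nm excitation and 460 nm emission, with triamterene as the reference fluorophore.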

[12] = qHTS assay to test for compound auto fluorescence at 535 nm (green) in HEK293 cell free culture (AID 720682)
Outline: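 No cells present: wells hold DMEM supplemented with 10% FBS, into which compound or vehicle is pinned. Green emission is then recorded (485 nm excitation, 535 nm emission) and scaled to fluorescein.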

[13] = qHTS assay to test for compound auto fluorescence at 590 nm (red) in HEK293 cell free culture (AID 720683)
Outline: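 Cell-free wells of DMEM with 10% FBS received compound, and intrinsic fluorescence was read at excitation/emission 540/590 nm. Values expressed as equivalence to Rose Bengal sodium.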

[14] = qHTS assay to test for compound auto fluorescence at 590 nm (red) in HepG2 cell free culture (AID 720684)
Outline: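 Auto fluorescence equivalency versus Rose Bengal sodium, red channel Ex/Em 540/590 nm; compounds in cell-free MEM/10% FBS; DMSO vehicle control.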

[15] = qHTS assay to test for compound auto fluorescence at 460 nm (blue) in HepG2 cell free culture (AID 720685)
Outline: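 Cell-free plates of MEM plus 10% FBS received 23 nL compound or DMSO vehicle; blue-channel (405/460 nm) intensity scored against triamterene as reference fluorophore.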

[16] = qHTS assay to test for compound auto fluorescence at 535 nm (green) in HepG2 cell free culture (AID 720686)
[17] = qHTS assay to test for compound auto fluorescence at 460 nm (blue) in HepG2 cells (AID 720687)
Outline: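 HepG2 cells in MEM with 10% FBS, attached overnight at 37 C, were exposed to compound or DMSO for 1 hr at 37 C, 5% CO2. Blue fluorescence was read at 405/460 nm, with triamterene as reference fluorophore.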

[18] = target: Glucocorticoid receptor (Homo sapiens) (UniProt P04150); test: qHTS assay to identify small molecule agonists of the glucocorticoid receptor (GR) signaling pathway (AID 720691; active means well fitted activation curve with a large enough effect in the signal ratio in the repeat runs, not every such curve was filed as active; inconclusive means weak or mixed curves, or effect the other way; inactive means no such curve, though single readings can be large or run the other way; the % refers to the signal ratio; further: potency means the concentration at half of the fitted maximal effect); conditions: GR-bla HeLa, beta-lactamase reporter ratio, 18 h; activation: at 62.4 µM (top of the series)
Outline: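 Steps: seed GR-bla HeLa cells, incubate 4 h at 37 C/5% CO2; pin-transfer DMSO-dissolved compounds; incubate 18 h at 37 C; add LiveBLAzer B/G FRET substrate; after 2 h at room temperature, measure fluorescence.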

[19] = qHTS assay for small molecules that induce genotoxicity in human embryonic kidney cells expressing luciferase-tagged ATAD5 (AID 651632); further: nearly all actives have a fitted effect of over 15% in size
Outline: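 Cells were seeded at 2,000 per well, dosed with compound, and incubated 16 hr at 37C in 5% CO2. Luciferase activity was then quantified after a 30 min room-temperature incubation with Amplite.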

[20] = target: Glucocorticoid receptor (Homo sapiens) (UniProt P04150); test: qHTS assay to identify small molecule antagonists of the glucocorticoid receptor (GR) signaling pathway (AID 720692; active means well fitted inhibition curve with a large enough effect in the signal ratio in the repeat runs, not every such curve was filed as active; inconclusive means weak or mixed curves, or effect the other way; inactive means no such curve, though single readings can be large or run the other way; the % refers to the signal ratio)
Outline: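 Antagonism was scored as loss of dexamethasone-driven (5 nM final) reporter signal in HeLa cells bearing a glucocorticoid response element–beta-lactamase construct, after 18 h compound exposure at 37 C and 2 h FRET substrate loading.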

Chain of Glucocorticoid receptor (Homo sapiens) (P04150 whole entry, looked up): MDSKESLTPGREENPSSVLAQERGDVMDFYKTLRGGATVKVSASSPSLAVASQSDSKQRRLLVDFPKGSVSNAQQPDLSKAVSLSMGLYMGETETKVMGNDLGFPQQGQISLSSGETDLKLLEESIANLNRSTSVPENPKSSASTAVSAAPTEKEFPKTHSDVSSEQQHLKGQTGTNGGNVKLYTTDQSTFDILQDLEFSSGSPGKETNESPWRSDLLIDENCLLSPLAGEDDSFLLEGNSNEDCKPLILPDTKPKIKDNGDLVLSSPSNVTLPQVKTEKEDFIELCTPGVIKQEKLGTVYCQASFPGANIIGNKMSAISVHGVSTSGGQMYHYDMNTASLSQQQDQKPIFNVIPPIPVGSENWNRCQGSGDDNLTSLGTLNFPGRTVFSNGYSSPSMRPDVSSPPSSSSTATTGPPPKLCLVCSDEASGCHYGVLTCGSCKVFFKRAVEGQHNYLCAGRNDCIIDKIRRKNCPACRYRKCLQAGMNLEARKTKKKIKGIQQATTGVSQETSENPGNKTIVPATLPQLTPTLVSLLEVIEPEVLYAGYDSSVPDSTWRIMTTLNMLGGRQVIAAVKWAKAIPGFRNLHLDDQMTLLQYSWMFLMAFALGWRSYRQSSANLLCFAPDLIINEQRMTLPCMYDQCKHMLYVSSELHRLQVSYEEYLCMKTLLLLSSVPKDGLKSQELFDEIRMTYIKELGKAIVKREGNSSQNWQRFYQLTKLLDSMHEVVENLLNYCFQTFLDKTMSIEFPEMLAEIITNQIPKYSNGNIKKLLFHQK

Row | Compound | Potency [1] | Potency [2] | Potency [3] | Potency [4] | Potency [5] | Potency [6] | Potency [7] | Potency [8] | Potency [9] | Potency [10] | Potency [11] | Potency [12] | Potency [13] | Potency [14] | outcome [15] | Potency [16] | outcome [17] | Potency [18] | Potency [19] | Potency [20]
1 | CN[C@@H]1[C@@H](O)[C@@H](O[C@@H]2[C@@H](O)[C@H](O[C@H]3O[C@H](CN)[C@@H](O)[C@H](O)[C@H]3O)[C@@H](N)C[C@H]2NC(=O)C(O)CN)OC[C@]1(C)O (stereo partly drawn) | inactive | inactive | inactive | inactive | inactive | inactive | inactive | inactive | inactive | inactive | inactive | inactive | inactive | inactive | inactive | inactive | inactive | 6.01 µM (active) | – | –
2 | O=C1C(=O)c2ncccc2-c2cccnc21 | 1.68 µM (active) | – | inactive | inactive | 26.6 µM (active) | inactive | inactive | – | inactive | inactive | – | inactive | inactive | inactive | – | inactive | – | inactive | inactive | –
3 | CC(NNC(=O)c1ccccc1)c1ccccc1 (stereo not drawn) | inactive | inactive | inactive | inactive | 24.8 µM (active) | inactive | inactive | inactive | inactive | inactive | inactive | inactive | inactive | inactive | inactive | inactive | inactive | – | – | –
4 | C=CCNC1=C2C[C@@H](C)C[C@H](OC)[C@H](O)[C@@H](C)/C=C(\C)[C@H](OC(N)=O)[C@@H](OC)/C=C\C=C(/C)C(=O)NC(=CC1=O)C2=O | 0.168 µM (active) | inactive | – | inactive | – | inactive | inactive | inactive | inactive | inactive | inactive | inactive | inactive | inactive | inactive | inactive | inactive | inactive | inactive | –
5 | CCNC(=O)[C@@H]1CCCN1C(=O)[C@H](CCCN=C(N)N)NC(=O)[C@H](CC(C)C)NC(=O)[C@@H](CC(C)C)NC(=O)[C@H](Cc1ccc(O)cc1)NC(=O)[C@H](CO)NC(=O)[C@H](Cc1c[nH]c2ccccc12)NC(=O)[C@H](Cc1cnc[nH]1)NC(=O)[C@@H]1CCC(=O)N1 | inactive | inactive | inactive | inactive | inactive | inactive | inactive | inactive | inactive | inactive | inactive | inactive | inactive | inactive | inactive | inactive | inactive | inactive | – | inactive
6 | CCC(C)C(C(=O)OCC[N+](C)(CC)CC)c1ccccc1 (stereo not drawn) | inactive | inactive | inactive | inactive | inactive | inactive | inactive | inactive | inactive | inactive | inactive | inactive | inactive | inactive | inactive | inactive | inactive | inactive | – | inactive
7 | CN1c2cc(O)c(N=NC(N)=O)cc2CC1S(=O)(=O)O (stereo not drawn) | inactive | inactive | – | inactive | – | inactive | inactive | inactive | inactive | inactive | inactive | inactive | inactive | inactive | inactive | inactive | inactive | – | inactive | –
8 | CNC[C@@H]1CC[C@@H](N)[C@@H](O[C@H]2[C@H](O)[C@@H](O[C@H]3OC[C@](C)(O)[C@H](NC)[C@H]3O)[C@H](N)C[C@@H]2N)O1 | inactive | inactive | inactive | inactive | inactive | inactive | inactive | inactive | inactive | inactive | inactive | inactive | inactive | inactive | inactive | inactive | inactive | – | – | –
9 | C[C@]12C=CC(=O)C=C1CC[C@@H]1[C@@H]2[C@@H](O)C[C@@]2(C)[C@H]1CC[C@]2(O)C(=O)COC(=O)CCC(=O)O | inactive | inactive | inactive | inactive | inactive | inactive | inactive | inactive | inactive | inactive | inactive | inactive | inactive | inactive | inactive | inactive | inactive | 0.268 µM [inconclusive] (active) | – | –
10 | O=C(O)c1ccc(NC(=O)[C@H](Cc2ccc(O)cc2)NC(=O)c2ccccc2)cc1 | inactive | – | inactive | inactive | inactive | inactive | inactive | inactive | inactive | inactive | inactive | inactive | inactive | inactive | inactive | inactive | inactive | – | inactive | –
11 | CNC(=O)[C@H](Cc1c[nH]c2ccccc12)NC(=O)[C@@H](CC(=O)NO)CC(C)C | inactive | inactive | inactive | inactive | inactive | inactive | inactive | inactive | inactive | inactive | inactive | inactive | inactive | inactive | inactive | inactive | inactive | 15.1 µM (active) | – | –
12 | CC(C)[C@@H](N)C(=O)O | inactive | inactive | – | inactive | – | inactive | inactive | inactive | inactive | inactive | inactive | inactive | inactive | inactive | – | inactive | inactive | inactive | inactive | –
13 | CC(C)(CO)[C@@H](O)C(=O)NCCC(=O)NCCSSCCNC(=O)CCNC(=O)[C@H](O)C(C)(C)CO | inactive | inactive | inactive | inactive | inactive | inactive | inactive | inactive | inactive | inactive | inactive | inactive | inactive | inactive | inactive | inactive | inactive | inactive | – | inactive
14 | CCCC(=O)Nc1ncnc2c1ncn2[C@@H]1O[C@@H]2COP(=O)(O)O[C@H]2[C@H]1OC(=O)CCC | inactive | inactive | inactive | inactive | inactive | inactive | inactive | inactive | inactive | inactive | inactive | inactive | inactive | inactive | inactive | inactive | inactive | – | – | inactive
